Laboratory results reported in PubChem BioAssay AID651820 (National Center for Advancing Translational Sciences (NCATS), 2012).
Screen size: about 340,000 compounds; about 12,000 (3.5%) were called active. Another 18% or so got no clear call; they are omitted. Calls follow the shape of the dose curve; as a rule, active = well fitted inhibition curve with a large enough effect; inconclusive = small, poorly fitted or top-dose-only effect, or another doubt; inactive = no such curve, though single readings can be large or run the other way. For the sample, actives were picked, then their nearest neighbours and some compounds at random.

Assay: qHTS Assay for Inhibitors of Hepatitis C Virus (HCV)
Settings: Huh7.5.1 HCVcc-Cre infection, luciferase reporter, 44 h; series mostly up to 41.8 µM; activity change, negative = inhibition: at the top concentration
Summary of the method: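 Cells (1,000/well) were plated 4 h before compound, then infected with HCVcc-Cre virus (~0.5 moi). After 44 h further culture, infection was read as luciferase luminescence following a 15 min substrate incubation at room temperature.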
% is scaled to controls: 0 for no effect and ±100 for the full control effect; potency is read from the fitted curve at half-maximal effect.

| SMILES | activity change, negative = inhibition | Potency |
| --- | --- | --- |
| CN(C)CCN(C(=O)CN1C(=O)c2ccccc2C1=O)c1nc2cc3c(cc2s1)OCCO3 | 12.9% (inactive) | – |
| COC(=O)C1=C(c2ccc(F)cc2F)C[C@@H]2CC[C@H]1N2C(=O)NC1CC1 | 18.2% (inactive) | – |
| C#CCOCCOCCOCCNc1nc(N2CCN(C(=O)[C@H](CCCCN)n3cc(CCC(=O)O)nn3)CC2)nc(N2CCN(C(=O)[C@H](CCCCN)n3cc(CC(C)O)nn3)CC2)n1 (some centres not stated) | 0.129% (inactive) | – |
| Cc1ccc(N(CC(=O)Nc2cccc(N(C)S(C)(=O)=O)c2)S(C)(=O)=O)cc1 | -11.3% (inactive) | – |
| CSCCC(NC(=O)c1ccco1)C(=O)NCCc1ccc(F)cc1 (configuration not stated) | 6% (inactive) | – |
| CCCCN1C(N)=NC[C@@H]1Cc1ccccc1 | 14% (inactive) | – |
| CCOC(=O)C1=C(c2ccc(OC)cc2)C(=O)c2ccccc2C1=O | – | 7.08 µM (active) |
| CCCCN1CC(CO)Oc2cccc(F)c2S1(=O)=O (configuration not stated) | -3.74% (inactive) | – |
| COc1cccc(COC(=O)C2CCN(S(=O)(=O)c3cccs3)CC2)c1OC | 1.34% (inactive) | – |
| CCn1c(COc2ccc(OC)cc2)nnc1SCC(=O)Nc1cc(OC)ccc1OC | – | 1.26 µM (active) |
| COc1ccccc1OCCNc1cc(N2CCOCC2)ccc1[N+](=O)[O-] | – | 14.1 µM (active) |
| O=C(CCC(=O)c1ccccc1)NCc1cccc(C(F)(F)F)c1 | -0.719% (inactive) | – |
| Cc1ccc(-c2cc(C(=O)N3CCC4(CC3)OCCO4)no2)cc1 | -6.91% (inactive) | – |
| CCN(CC(=O)Nc1cc(Cl)ccc1C)C(=O)CN1C(=O)NC2(CCCC2)C1=O | 14% (inactive) | – |
| CC(=O)c1ccc(S(=O)(=O)Nc2ccc(-c3ccc4nncn4n3)cc2)cc1 | 6.1% (inactive) | – |
| Cc1[nH]c2ccccc2c1C(=O)C(C)Sc1nnc(C2CC2)o1 (configuration not stated) | 8.19% (inactive) | – |
| O=C(c1ccc(N2CCOCC2)c([N+](=O)[O-])c1)N1CCN(c2ccccc2F)CC1 | 10.7% (inactive) | – |
| Oc1c(C=Nc2cccc3nsnc23)ccc2ccccc12 | -29.7% (inactive) | – |
| NC(=O)NC(CC(=O)NNC(=O)c1ccccn1)c1ccc(Cl)cc1 (configuration not stated) | 0.701% (inactive) | – |
| O=C(C[C@@H]1C/C=C\CCC(=O)OC[C@@H]2CCCN2C1=O)NCCO | 25.9% (inactive) | – |
| O=C(COc1ccc([N+](=O)[O-])cc1Cl)Nc1ccc2[nH]c(=O)[nH]c2c1 | 1.57% (inactive) | – |
| CCN(CC)C(=O)c1nc[nH]c1C(=O)N(C)Cc1ccccc1 | 15.3% (inactive) | – |
| CN(C)S(=O)(=O)c1cccc(NC(=O)COc2ccc3ccccc3c2)c1 | – | 22.4 µM (active) |
| CC1CCCCC1NC(=O)/C(C#N)=C/C=C/c1ccccc1[N+](=O)[O-] (configuration not stated) | – | 11.2 µM (active) |
| CN(C)CC(O)COc1ccc(C(C)(C)c2ccc(OCC(O)CN(C)C)cc2)cc1 (configuration not stated) | – | 10 µM (active) |

| SMILES | activity change, negative = inhibition | Potency |
| --- | --- | --- |
| Cc1[nH]c2ccccc2c1/C=N\NC(=O)Cn1nnc(-c2ccccc2)n1 | 9.36% (inactive) | – |
| c1csc(-c2cn3c(n2)SCC3)c1 | 0.455% (inactive) | – |
| COc1cccc2sc(N(CCCN(C)C)C(=O)CCS(=O)(=O)c3ccccc3)nc12 | 17.2% (inactive) | – |
| CCN1CCN(C(=O)N(Cc2ccc(Cl)cc2)S(=O)(=O)c2ccc(C)cc2)CC1 | 13.5% (inactive) | – |
| Cc1nn(-c2ccc(F)cc2)c(Cl)c1/C=C(/CCC(=O)O)c1nc2ccccc2s1 | 22.1% (inactive) | – |
| Cc1c(O)c(C)c2c(c1O)C(=O)C[C@@H](c1ccccc1)O2 | -1.63% (inactive) | – |
| COc1ccc(NC(=O)CCNC(=O)Cn2cnc3sc4c(c3c2=O)CCCC4)cc1OC | 13.8% (inactive) | – |
| CCn1c(Cc2ccccc2)nnc1SCc1nc2ccccc2c(=O)[nH]1 | 1.37% (inactive) | – |
| CCN(CC(=O)Nc1c(F)cccc1F)C(=O)CN1c2cccc3cccc(c23)S1(=O)=O | 15.1% (inactive) | – |
| COc1cc(C(=S)NCc2ccccc2)cc(Br)c1O | -13.2% (inactive) | – |
| Cc1cccc(OCC(O)CN2CCN(CCN3C(=O)c4cccc5cccc(c45)C3=O)CC2)c1C (configuration not stated) | – | 8.91 µM (active) |
| Cc1cc2oc3ccc(NCCC4CCCN4C)cc3c(=O)c2cc1C (configuration not stated) | – | 14.1 µM (active) |
| Cc1nn(-c2ccccc2)c(C)c1C(=O)OCC(=O)NC(=O)NC1CCCCC1 | -6.4% (inactive) | – |
| N#Cc1cc([N+](=O)[O-])ccc1NC(=O)COC(=O)c1cnccn1 | 10.2% (inactive) | – |
| CCOC(=O)c1sc(=S)n2c1[nH]c(=O)c1ccc(C(=O)OC)cc12 | -9.87% (inactive) | – |
| Cc1cc(OCc2cc(C(=O)NCc3cc(C(C)C)no3)no2)cc(C)c1Cl | 5.78% (inactive) | – |
| Cc1ccc(-c2nn(-c3ccc(F)cc3)cc2C(=O)NCC(c2cccs2)N2CCOCC2)cc1 (configuration not stated) | -26.8% (inactive) | – |
| CC(C)(C)N(CC#CCC(O)(c1ccccc1)C1CCCC1)CCO (configuration not stated) | -21.1% (inactive) | – |
| Cc1nn2c(NCCN(C)C)c3c(nc2c1-c1ccccc1)CCC3 | – | 12.6 µM (active) |
| Cc1ccc(C)c(NC(=O)CN(C)C(=O)COc2ccc3ccccc3c2)c1 | 4.35% (inactive) | – |
| CCCn1cc(SCC(N)=O)c2ccccc21 | -9.3% (inactive) | – |
| COc1ccc(C(=O)NCC(=O)N/N=C/c2cccnc2)cc1 | 17.2% (inactive) | – |
| O=C(O)c1cc(S(=O)(=O)Nc2ccc3cn[nH]c3c2)ccc1Br | 7.46% (inactive) | – |
| Cc1cc(C)c2nc(N3CCCC3)c(C#N)cc2c1 | -18% (inactive) | – |
| O=C(Nc1ccncc1)c1ccc(Cl)c([N+](=O)[O-])c1 | -0.941% (inactive) | – |

| SMILES | activity change, negative = inhibition | Potency |
| --- | --- | --- |
| O=C(c1cc2nc(-c3ccccc3)cc(-c3ccccc3)n2n1)N1CCC2(CC1)OCCO2 | – | 10 µM (active) |
| CC1CN(Cc2ccco2)C(=S)N(c2ccccc2)C1=O (configuration not stated) | 27.2% (inactive) | – |
| Cn1cccc1C(=O)Nc1nccs1 | -12.1% (inactive) | – |
| Clc1cccc(Cl)c1OCCOCCNCc1ccccc1 | -1.97% (inactive) | – |
| Cc1ccc(S(=O)(=O)NC2CCCCCC2)cc1 | -0.44% (inactive) | – |
| CCOC(=O)c1ccc(NC(=O)C2CC(=O)N(c3ccc4c(c3)OCCO4)C2)cc1 (configuration not stated) | 7.75% (inactive) | – |
| O=C(Nc1ccc(N2CCOCC2)cc1)c1ccc(-c2ccccc2[N+](=O)[O-])o1 | – | 11.2 µM (active) |
| CCC(=O)Nc1ccc(C(=O)CSc2nnc(CNc3ccc(Cl)cc3)o2)cc1OC | – | 5.01 µM (active) |
| O=C(COC(=O)C1(c2ccc(F)cc2)CCCC1)N1CCNC1=O | 4.76% (inactive) | – |
| C=CC[C@@H](CC(=O)N[C@@H](CO)Cc1ccccc1)C(=O)NCCOC(=O)[C@@H](CC=C)CC(=O)OC(C)(C)C | 21.7% (inactive) | – |
| CCN(CC)CCCNC(=O)c1cc2c(=O)[nH]c3ccc(C)cc3c2s1 | -15.9% (inactive) | – |
| Cc1ccc(C(=O)CN2C(=O)NC3(CCOc4ccccc43)C2=O)s1 (configuration not stated) | 7.99% (inactive) | – |
| CCCOc1ccc(-c2nc(N)n[nH]2)cc1 | 9.2% (inactive) | – |
| CC(C)(C)OC(=O)C1=C(CO)CS[C@@H]2[C@H](NC(=O)Cc3ccccc3)C(=O)N12 | -8.25% (inactive) | – |
| COc1ccc(C(=O)COC(=O)CN2C(=O)C3CC=CCC3C2=O)c(OC)c1 (configuration not stated) | 1.76% (inactive) | – |
| COC(=O)[C@]1(Cc2ccccc2)N[C@H](CN(C)S(=O)(=O)c2ccc(F)cc2)[C@@H]2C(=O)N(Cc3ccccc3)C(=O)[C@@H]21 | -26.9% (inactive) | – |
| Cc1cc(NC(=O)COC(=O)/C=C/c2ccc(C)o2)no1 | 0.593% (inactive) | – |
| CSc1ncccc1C(=O)Nc1cccc(S(=O)(=O)N2CCOCC2)c1 | 1.96% (inactive) | – |
| COc1ccccc1/C=N\Nc1cc(C)nc(-n2nc(C)cc2C)n1 | – | 3.16 µM (active) |
| COc1ccc(NC(=O)CN(C)C(=O)CC2CCCCC2)cc1 | -17.7% (inactive) | – |
| O=C(c1cccnc1)N(Cc1ccccc1)C(=O)c1cccnc1 | 7.13% (inactive) | – |
| COc1ccc(C(=O)CN2C(=O)NC3(CCc4ccccc43)C2=O)c(OC)c1 (configuration not stated) | 4.95% (inactive) | – |
| CC(C)(C)OC(=O)C[C@@H]1C/C=C\C[C@@H](CC(=O)N[C@H](CO)Cc2ccccc2)C(=O)NC[C@@H](c2ccccc2)OC1=O | 2.19% (inactive) | – |
| Cc1ccc2c(c1)c1ncn(Cc3ccc(F)cc3)c(=O)c1n2C | -22.6% (inactive) | – |
| C[C@H](CO)N1C[C@H](C)[C@@H](CN(C)S(=O)(=O)c2ccc(F)cc2)Oc2ccc(NC(=O)CCC(F)(F)F)cc2C1=O | 13.6% (inactive) | – |

| SMILES | activity change, negative = inhibition | Potency |
| --- | --- | --- |
| C=CC[n+]1c(-c2ccc(C)cc2)csc1NNC(=O)Nc1ccccc1 | – | 5.62 µM (active) |
| COc1ccc2nc(NC(=O)NC3CCCCC3)sc2c1 | -5.76% (inactive) | – |
| COc1cc(C(=O)NCc2ccncc2)cc(Br)c1OCc1ccccc1 | – | 10 µM (active) |
| Cn1c(SCC(=O)Nc2ccc(N3CCOCC3)cc2)nnc1C(F)(F)F | -2.32% (inactive) | – |
| c1ccc(CSCCc2ccncc2)cc1 | -1.66% (inactive) | – |
| CC(C)C(NC(=O)c1c(F)cccc1F)C(=O)NNC(=O)c1ccccc1 (configuration not stated) | 7.93% (inactive) | – |
| CNS(=O)(=O)c1ccc(C(=O)NCC(=O)NCCc2ccc3c(c2)OCCO3)cc1 | -10.8% (inactive) | – |
| COc1ccccc1OCc1nc2ccccc2s1 | 13.9% (inactive) | – |
| N#CCCN(C(=O)COC(=O)c1ccc(S(=O)(=O)N2CCCCCC2)cc1)c1ccccc1 | -2.62% (inactive) | – |
| Cc1ccc(NC(=O)CN(C)CC(=O)Nc2cccc(F)c2)cc1[N+](=O)[O-] | – | 5.62 µM (active) |
| COc1cc(C(c2c(NC(=O)c3ccco3)sc(C)c2C)N2CCOCC2)cc(OC)c1OC (configuration not stated) | 5.51% (inactive) | – |
| COc1ccc2nc(Nc3nc4ccc(NC(C)=O)cc4s3)sc2c1 | – | 12.6 µM (active) |
| Cc1ccc(C)c(NC(=O)CN(C)C(=O)c2ccc3ncsc3c2)c1 | 36.6% (inactive) | – |
| Clc1c(OCCCn2ccnc2)ccc2ccccc12 | – | 14.1 µM (active) |
| COc1ccc(-n2nc3c(N4CCC(C(=O)NCc5ccccc5)CC4)nnc(C)c3c2C)cc1 | -12.4% (inactive) | – |
| COc1ccccc1NC(=O)CSc1nnc(Cn2nnc(-c3ccccc3)n2)n1-c1ccccc1 | – | 31.6 µM (active) |
| O=C(CSc1nnnn1-c1ccccc1)NCc1ccco1 | -12.8% (inactive) | – |
| O=c1[nH]c(CN2CCOCC2)nc2cc(Cl)ccc12 | 3.38% (inactive) | – |
| Cc1ccc(OCCC(=O)Nc2ccc(S(=O)(=O)Nc3nccs3)cc2)cc1 | 8.18% (inactive) | – |
| NC(=O)Cc1nc2scc(-c3ccc(Cl)cc3)c2c(=O)[nH]1 | 4.99% (inactive) | – |
| COCCN(Cc1cc2cc3c(cc2nc1Cl)OCO3)C(=O)c1cccc(C)c1 | – | 12.6 µM (active) |
| CC(NC(=O)c1cccc(S(=O)(=O)N2CCc3ccccc3C2)c1)c1ccco1 (configuration not stated) | 16.5% (inactive) | – |
